From PubChem BioAssay (NCATS)
Records with an inconclusive call do not appear. A number with no mark means an inactive call. Active and inactive are the calls of the source. The call rests on the fitted dose curve; in most records, active means well fitted inhibition curve with a large enough effect; inconclusive means small, poorly fitted or top-dose-only effect; inactive means no such curve, though single readings can be large or run the other way.

System: Zika virus NS2B-NS3 protease (unlinked complex)
Experiment: Primary screen GU Rhodamine qHTS for Zika virus inhibitors: Unlinked NS2B-NS3 protease assay (AID 1347159); further: nearly all actives have a fitted effect of over 60% in size
Settings: Recombinant ZIKV NS2B-NS3 protease, Rhodamine110 substrate fluorescence; series mostly up to 107 µM; activity change, negative = inhibition: at the top concentration
Procedure, shortened: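 Enzyme 25 nM in Tris-HCl pH 8.0 + 0.01% Tween 20; compounds up to 114 microM, 15 min RT dark; + Rhod110 substrate 1.5 microM; read t0 and 15 min; delta fluorescence → % inhibition → 4-parameter Hill fit.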
On the % scale 0 is the no-effect control and ±100 the full control effect; potency means the concentration at half of the fitted maximal effect.

Going from `O=C(Nc1cccnn1)N1CCC(=Cc2cccc(Oc3ccc(C(F)(F)F)cn3)c2)CC1` to `O=C(c1ccc(NS(=O)(=O)c2cccc3cccnc23)cc1)N1CCN(CC2CC2)CC1`, the “activity change, negative = inhibition” value rises from -15.2% to 5.54%.

First: CN[C@@H]1[C@@H](O)[C@@H](O[C@@H]2[C@@H](O)[C@H](O[C@H]3O[C@H](CN)[C@@H](O)[C@H](O)[C@H]3O)[C@@H](N)C[C@H]2NC(=O)[C@@H](O)CN)OC[C@]1(C)O
Second: N#CCc1ccc(O)cc1O[C@@H]1O[C@H](CO)[C@@H](O)[C@H](O)[C@H]1O
The “activity change, negative = inhibition” value of the first is higher: 22.2% for the first, -18% for the second.

Compared with `C=CC1(C)CC2=CCC3C(C)(C(=O)O)CCCC3(C)C2CC1OC(C)=O` (configuration not stated), `Cc1onc(-c2ccccc2)c1C(=O)N[C@@H]1C(=O)N2[C@@H]1SC(C)(C)[C@@H]2C(=O)O` is higher in “activity change, negative = inhibition” value: -28.5% for the first, 0% for the second.

First: COCC(=O)N1CCc2cc(-c3csc(NC(=O)c4cc(OC)cc(OC)c4)n3)ccc21
Second: COCCN(C)Cc1ccc2nc3sc(C(=O)N(C)C4CCCCC4)cn3c2c1
The “activity change, negative = inhibition” value of the first is higher: 286% for the first, 4.8% for the second.

Compared with `COC1CC(OC2CCC3(C)C(=CCC4C3CCC3(C)C(C(C)O)CCC43O)C2)OC(C)C1OC1OC(C)C(OC2OC(COC3OC(COC4OC(CO)C(O)C(O)C4O)C(O)C(O)C3O)C(O)C(O)C2O)C(OC)C1O` (configuration not stated), `COc1cc(/C=C/C(=O)OC(C)(C)C(OC2OC(CO)C(O)C(O)C2O)C(=O)OCc2ccc(OC3OC(CO)C(O)C(O)C3O)cc2)ccc1O` (configuration not stated) is higher in “activity change, negative = inhibition” value: 0.333% [at 32.5 µM] for the first, 20.5% [at 32.5 µM] for the second.

For `C=Cc1cc(O)cc2nc(-c3ccc(O)c(F)c3)oc12`, the Potency was 35.5 µM (active).

With `COc1cc(C/C(=C/NC(C)=O)N(CC(=O)Cc2ccccc2)C(C)=O)cc2c1OCO2` the “activity change, negative = inhibition” value was 5.79% [at 57.1 µM].
